From PubChem BioAssay AID1159580 (chemical genetic matrix, 2015)
The whole screen tested about 5,500 compounds, of which about 2,000 (36%) were called active. Inconclusive results (about 18%) are left out. No stated cut-off is given here; in the data, active means normalized growth mostly below about 0.91 (no sharp cut-off); inconclusive means no clear call, values can overlap the other calls; inactive means mostly above about 0.92. The list shows a part of the results.

Assay: chemical genetic growth profiling, strain panel (AID 1159580);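 further: tested at 20 µM; growth read once vehicle control cultures reached saturation at 30 °C; 1 = growth at the plate median or of vehicle wells; lower values mean less growth of the strain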
Conditions: S. cerevisiae deletion strains, growth OD

Measured: normalized growth

Cc1[nH]c2ccc(O)cc2c1CCN
inactive: locus YAL040C, strain CLN3, hits give low values 1 | locus YCL061C, strain MRC1 (second series), hits give low values 1.01 | locus YDR363W, strain ESC2, hits give low values 1.05 | locus YER002W, strain NOP16, hits give low values 1 | locus YMR263W, strain SAP30, hits give low values 1.01 | locus YNL153C, strain GIM3, hits give low values 1.03 | locus YNL175C, strain NOP13, hits give low values 1.01 | locus YNL197C, strain WHI3, hits give low values 0.987 | locus YNL224C, strain SQS1, hits give low values 0.996 | locus YNL322C, strain KRE1, hits give low values 1.02 | locus YOR083W, strain WHI5 (second series), hits give low values 0.999
